Measured values as given in the supplement of paper PMC10849652.
About 7,900 targets were measured; listed, in parts, are those with a hit and a random draw of the rest. About 0.6% of all pairs of compound and target were hits.

What was measured:
Assay in all cases: log2 fold change, soluble protein after heating vs DMSO (PISA); higher = thermal stabilisation; K562 cells, 10 uM, 30 min; active = over 0.2 and 3.5 SD of the protein, either way, in both replicates (recomputed)
[1] = compound: COC1=CC=C(C=C1)CN2C=CC3=C2C=C(C=C3)C(=O)NO
In short: (§1)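 K562 cells at 2×10^6 cells/mL were exposed to 10 μM compound for 30 min, then aliquots were heated for 3 min across 48°C-58°C, pooled, and extracted in PBS containing 0.5% NP-40 at 4°C. The supernatant after 21,000xg for 90 min was taken as soluble protein and measured by TMTpro 16plex LC-MS/MS with channel sums equalised. Thermal stability is reported relative to control samples, with values from duplicates. Fold changes are given on a log2 scale.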

[2] = compound: CON(C)C(=O)N1N=C(c2cc(F)ccc2F)S[C@@]1(CCCN)c1ccccc1 [filanesib]
In short: as §1

[3] = compound: CO[C@H]1C[C@@H]2CC[C@@H](C)[C@@](O)(O2)C(=O)C(=O)N2CCCC[C@H]2C(=O)O[C@H]([C@H](C)C[C@@H]2CC[C@H](n3cnnn3)[C@H](OC)C2)CC(=O)[C@H](C)/C=C(\C)[C@@H](O)[C@@H](OC)C(=O)[C@H](C)C[C@H](C)/C=C/C=C/C=C/1C [zotarolimus]
In short: as §1

[4] = compound: COc1cc(C(=O)O)ccc1NC(=O)[C@@H]1N[C@@H](CC(C)(C)C)[C@](C#N)(c2ccc(Cl)cc2F)[C@H]1c1cccc(Cl)c1F [idasanutlin]
In short: as §1

[5] = compound: COc1cc(Nc2ncc3c(n2)-c2ccc(Cl)cc2C(c2c(F)cccc2OC)=NC3)ccc1C(=O)O [alisertib]
In short: as §1

[6] = compound: COc1cc2nc(-c3cc(F)ccc3O)nc(N[C@@H]3CNC[C@H]3C(C)(C)O)c2cc1OC
In short: as §1

[7] = compound: COc1cc2ncnc(Nc3ccc(F)c(Cl)c3)c2cc1OCCCN1CCOCC1 [gefitinib]
In short: as §1

[8] = compound: COc1cccc2cc(-c3nc([C@H]4CC[C@H](C(=O)O)CC4)n4ncnc(N)c34)[nH]c12
In short: as §1

[9] = compound: CS(=O)(=O)CCNCc1ccc(-c2ccc3ncnc(Nc4ccc(OCc5cccc(F)c5)c(Cl)c4)c3c2)o1 [lapatinib]
In short: as §1

[10] = compound: CS(=O)(=O)N1CCN(Cc2cc3nc(-c4cccc5[nH]ncc45)nc(N4CCOCC4)c3s2)CC1 [pictilisib]
In short: as §1

[11] = compound: CS(=O)(=O)c1ccc(-c2cnc(N)c(C(=O)Nc3ccccc3)n2)cc1
In short: as §1

[12] = compound: C[C@@H](Oc1cc(-c2cnn(C3CCNCC3)c2)cnc1N)c1c(Cl)ccc(F)c1Cl [crizotinib]
In short: as §1

[13] = compound: C[C@@H]1COCCN1C2=NC(=NC(=C2)C3(CC3)S(=O)(=O)C)C4=C5C=CNC5=CC=C4
In short: as §1

[14] = compound: C[C@H](C1=CC=C(C=C1)C(=O)NC2=C3C=CNC3=NC=C2)N
In short: as §1

[15] = compound: C[C@H](Nc1ncnc2nc[nH]c12)c1cc2cccc(Cl)c2c(=O)n1-c1ccccc1 [duvelisib]
In short: as §1

[16] = compound: Cc1cc(Nc2cc(CN3CCOCC3)c3nc(C)c(Cc4ccc(Cl)cc4F)n3n2)n[nH]1 [gandotinib]
In short: as §1

[17] = compound: Cc1cc(Nc2cc(N3CCN(C)CC3)nc(Sc3ccc(NC(=O)C4CC4)cc3)n2)n[nH]1 [tozasertib]
In short: as §1

[18] = compound: Cc1cc(SCc2sc(-c3ccc(C(F)(F)F)cc3)nc2C)ccc1OCC(=O)O
In short: as §1

[19] = compound: Cc1ccc(-n2nc(C(C)(C)C)cc2NC(=O)Nc2ccc(OCCN3CCOCC3)c3ccccc23)cc1 [doramapimod]
In short: as §1

[20] = compound: Cc1ccc(C(=O)N(CCCN)[C@@H](c2nc3cc(Cl)ccc3c(=O)n2Cc2ccccc2)C(C)C)cc1 [ispinesib]
In short: as §1

Measured: log2 fold change

STAT5B (UniProt P51692)
Chain of UniProt P51692 (P51692 whole entry, looked up): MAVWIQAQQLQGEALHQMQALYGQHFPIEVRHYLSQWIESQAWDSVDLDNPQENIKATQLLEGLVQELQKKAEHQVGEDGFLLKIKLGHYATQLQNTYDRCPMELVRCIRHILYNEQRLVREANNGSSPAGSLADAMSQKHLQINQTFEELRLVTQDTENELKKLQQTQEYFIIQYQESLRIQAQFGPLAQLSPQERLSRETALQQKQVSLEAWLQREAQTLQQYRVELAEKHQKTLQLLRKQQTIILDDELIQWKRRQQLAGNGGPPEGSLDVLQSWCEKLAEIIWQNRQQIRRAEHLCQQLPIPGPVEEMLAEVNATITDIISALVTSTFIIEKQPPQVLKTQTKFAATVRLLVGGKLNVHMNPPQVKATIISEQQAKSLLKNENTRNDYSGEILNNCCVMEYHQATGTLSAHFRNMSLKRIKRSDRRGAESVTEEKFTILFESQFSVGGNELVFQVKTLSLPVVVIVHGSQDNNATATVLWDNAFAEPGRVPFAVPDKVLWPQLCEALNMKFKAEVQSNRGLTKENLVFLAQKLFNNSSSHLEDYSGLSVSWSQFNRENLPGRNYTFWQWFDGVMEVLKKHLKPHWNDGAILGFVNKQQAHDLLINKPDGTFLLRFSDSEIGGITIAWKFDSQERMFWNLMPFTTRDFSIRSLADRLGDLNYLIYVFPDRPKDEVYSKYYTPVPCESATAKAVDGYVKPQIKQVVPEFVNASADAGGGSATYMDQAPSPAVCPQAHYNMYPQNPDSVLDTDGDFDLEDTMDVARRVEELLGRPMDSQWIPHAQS
inactive: [1] 0.13 | [2] -0.036 | [3] 0.112 | [4] 0.086 | [5] -0.038 | [6] -0.115 | [7] 0.046 | [8] -0.094 | [9] 0.029 | [10] -0.148 | [11] 0.119 | [12] -0.353 | [13] -0.037 | [14] -0.014 | [15] -0.164 | [16] -0.209 | [17] 0.129 | [18] 0.097 | [19] -0.09 | [20] -0.082

TAOK3 (UniProt Q9H2K8)
inactive: [1] 0.047 | [2] 0.014 | [3] 0.002 | [4] -0.003 | [5] -0.038 | [6] -0.049 | [7] 0.001 | [8] -0.011 | [9] 0.061 | [10] -0.001 | [11] -0.051 | [12] -0.03 | [13] -0.008 | [14] -0.13 | [15] 0.014 | [16] -0.08 | [17] 0.011 | [18] 0.057 | [19] 0.023 | [20] 0.01

SNW1 (UniProt Q13573)
Chain of UniProt Q13573 (Q13573 whole entry, looked up): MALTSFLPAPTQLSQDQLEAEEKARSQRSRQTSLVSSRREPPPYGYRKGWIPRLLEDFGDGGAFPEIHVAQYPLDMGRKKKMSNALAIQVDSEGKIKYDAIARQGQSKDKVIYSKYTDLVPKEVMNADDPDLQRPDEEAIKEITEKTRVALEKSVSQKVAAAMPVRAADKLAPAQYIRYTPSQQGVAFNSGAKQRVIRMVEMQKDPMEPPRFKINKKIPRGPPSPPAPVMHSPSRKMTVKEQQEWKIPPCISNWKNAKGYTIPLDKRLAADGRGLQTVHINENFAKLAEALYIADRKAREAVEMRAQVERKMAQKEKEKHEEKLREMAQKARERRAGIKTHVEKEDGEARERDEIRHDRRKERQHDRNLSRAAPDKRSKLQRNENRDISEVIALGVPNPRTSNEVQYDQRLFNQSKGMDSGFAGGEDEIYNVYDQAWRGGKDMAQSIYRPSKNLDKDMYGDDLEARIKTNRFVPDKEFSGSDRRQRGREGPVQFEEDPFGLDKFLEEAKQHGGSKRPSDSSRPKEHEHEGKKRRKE
inactive: [1] 0.014 | [2] 0.039 | [3] -0.068 | [4] 0.034 | [5] -0.08 | [6] 0.073 | [7] -0.068 | [8] 0 | [9] 0.011 | [10] -0.035 | [11] -0.035 | [12] 0.068 | [13] -0.062 | [14] 0.015 | [15] -0.016 | [16] 0.045 | [17] -0.015 | [18] -0.045 | [19] 0 | [20] -0.048

SNX15 (UniProt Q9NRS6)
Chain of UniProt Q9NRS6 (Q9NRS6 whole entry, looked up): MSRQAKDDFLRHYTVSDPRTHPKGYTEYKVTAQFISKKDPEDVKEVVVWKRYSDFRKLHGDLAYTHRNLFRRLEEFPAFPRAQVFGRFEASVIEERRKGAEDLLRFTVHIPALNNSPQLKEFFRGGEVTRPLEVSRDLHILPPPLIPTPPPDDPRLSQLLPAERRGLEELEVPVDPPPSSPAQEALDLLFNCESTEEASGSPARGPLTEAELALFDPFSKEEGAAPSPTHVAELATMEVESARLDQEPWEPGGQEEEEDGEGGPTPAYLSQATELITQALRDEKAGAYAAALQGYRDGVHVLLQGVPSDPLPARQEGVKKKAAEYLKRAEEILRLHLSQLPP
inactive: [1] -0.166 | [2] 0.151 | [3] -0.034 | [4] 0.108 | [5] -0.027 | [6] 0.019 | [7] 0.126 | [8] 0.032 | [9] -0.139 | [10] 0.018 | [11] 0.064 | [12] 0.002 | [14] 0.153 | [15] -0.012 | [16] -0.061 | [17] 0.063 | [18] -0.043 | [19] 0.136 | [20] -0.132

SRSF9 (UniProt Q13242)
Chain of UniProt Q13242 (Q13242 whole entry, looked up): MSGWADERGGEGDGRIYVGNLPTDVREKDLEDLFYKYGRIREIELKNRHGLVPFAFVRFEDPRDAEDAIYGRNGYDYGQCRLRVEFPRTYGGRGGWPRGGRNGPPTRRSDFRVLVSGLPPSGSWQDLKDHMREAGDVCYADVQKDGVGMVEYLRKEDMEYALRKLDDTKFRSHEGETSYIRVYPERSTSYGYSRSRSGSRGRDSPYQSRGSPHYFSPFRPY
inactive: [1] -0.088 | [2] 0.378 | [3] -0.026 | [4] 0.297 | [5] -0.118 | [6] -0.09 | [7] -0.068 | [8] -0.128 | [9] 0.155 | [10] -0.036 | [11] -0.11 | [12] 0.058 | [13] -0.539 | [14] 0.389 | [15] -0.142 | [16] 0.4 | [18] -0.048 | [19] 0.26 | [20] -0.255

SYNE2 isoform 2 (UniProt Q8WXH0)
inactive: [1] 0.112 | [2] 0.048 | [3] -0.057 | [4] -0.185 | [5] -0.054 | [6] 0.34 | [7] 0.078 | [8] -0.004 | [9] -0.133 | [10] 0.205 | [11] 0.209 | [12] -0.009 | [14] 0.429 | [15] 0.214 | [17] -0.053 | [18] 0.06 | [19] 0.046 | [20] -0.08
active: [16] 0.521

SMARCA4 (UniProt P51532)
active: [9] -0.544
inactive: [1] -0.101 | [2] 0.124 | [3] 0.09 | [4] 0.15 | [5] -0.086 | [6] 0.273 | [8] -0.038 | [10] 0.025 | [11] 0.216 | [12] 0.01 | [13] 0.036 | [14] 0.188 | [15] 0.065 | [16] 0.042 | [18] -0.064 | [19] 0.085 | [20] -0.248

SNRNP40 (UniProt Q96DI7)
Chain of UniProt Q96DI7 (Q96DI7 whole entry, looked up): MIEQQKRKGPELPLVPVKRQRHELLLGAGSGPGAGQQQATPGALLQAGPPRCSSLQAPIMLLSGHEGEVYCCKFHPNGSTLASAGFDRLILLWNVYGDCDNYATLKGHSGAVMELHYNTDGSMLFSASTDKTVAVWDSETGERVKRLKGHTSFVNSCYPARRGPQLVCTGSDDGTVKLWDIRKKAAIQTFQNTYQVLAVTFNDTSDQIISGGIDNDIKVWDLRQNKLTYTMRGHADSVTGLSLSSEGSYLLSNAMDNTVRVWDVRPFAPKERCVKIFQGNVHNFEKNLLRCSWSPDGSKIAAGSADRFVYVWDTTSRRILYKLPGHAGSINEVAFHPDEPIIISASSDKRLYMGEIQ
inactive: [1] -0.039 | [2] 0.08 | [3] -0.015 | [4] 0.007 | [5] -0.054 | [6] 0.191 | [7] -0.052 | [8] 0.025 | [9] 0.02 | [11] 0.033 | [12] 0.116 | [13] 0.14 | [14] 0.023 | [15] -0.015 | [16] 0.22 | [17] 0.019 | [18] -0.059 | [19] 0.071 | [20] 0.077
active: [10] 0.295

SRC isoform 2 (UniProt P12931)
inactive: [1] 0.197 | [2] 0.229 | [3] -0.123 | [4] 0.119 | [5] 0.01 | [6] 0.017 | [8] 0.219 | [9] 0.088 | [10] 0.113 | [11] -0.248 | [12] -0.154 | [13] 0.229 | [14] 0.07 | [15] 0.168 | [16] -0.056 | [17] -0.183 | [18] 0.101 | [19] -0.052 | [20] -0.068

SPAG9 isoform 4 (UniProt O60271)
inactive: [1] -0.02 | [2] 0.078 | [3] -0.076 | [4] -0.006 | [5] 0.062 | [7] -0.007 | [8] -0.112 | [11] 0.144 | [12] -0.061 | [14] 0.123 | [17] 0.142 | [19] 0.042 | [20] -0.128

TAX1BP1 (UniProt Q86VP1)
Chain of UniProt Q86VP1 (Q86VP1 whole entry, looked up): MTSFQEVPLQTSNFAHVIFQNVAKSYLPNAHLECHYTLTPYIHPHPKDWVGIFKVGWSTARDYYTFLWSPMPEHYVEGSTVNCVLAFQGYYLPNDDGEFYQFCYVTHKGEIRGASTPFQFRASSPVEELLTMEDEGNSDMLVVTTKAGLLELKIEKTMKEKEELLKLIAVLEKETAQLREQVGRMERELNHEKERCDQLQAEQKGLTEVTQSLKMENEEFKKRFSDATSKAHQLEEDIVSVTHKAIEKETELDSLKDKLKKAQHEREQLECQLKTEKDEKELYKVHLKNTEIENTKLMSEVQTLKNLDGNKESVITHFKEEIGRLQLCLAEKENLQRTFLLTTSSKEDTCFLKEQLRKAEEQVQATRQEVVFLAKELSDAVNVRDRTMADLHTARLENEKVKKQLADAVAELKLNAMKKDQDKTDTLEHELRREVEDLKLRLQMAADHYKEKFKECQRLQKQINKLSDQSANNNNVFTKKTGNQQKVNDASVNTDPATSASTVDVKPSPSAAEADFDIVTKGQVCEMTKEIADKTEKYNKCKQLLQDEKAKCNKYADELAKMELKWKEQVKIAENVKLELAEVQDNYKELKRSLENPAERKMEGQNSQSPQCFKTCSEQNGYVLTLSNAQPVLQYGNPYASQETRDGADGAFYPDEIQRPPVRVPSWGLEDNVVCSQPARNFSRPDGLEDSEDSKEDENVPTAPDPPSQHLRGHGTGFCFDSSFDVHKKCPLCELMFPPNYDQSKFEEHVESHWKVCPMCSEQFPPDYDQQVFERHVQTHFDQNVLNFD
inactive: [1] -0.03 | [2] -0.043 | [3] -0.009 | [4] 0.069 | [5] 0.007 | [6] -0.052 | [7] 0.001 | [8] 0.033 | [9] -0.012 | [10] 0.044 | [11] -0.001 | [12] -0.009 | [13] -0.058 | [14] 0.042 | [15] 0.168 | [16] 0.156 | [17] 0.152 | [18] 0.069 | [19] 0.062 | [20] -0.067

SOX5 (UniProt P35711)
Chain of UniProt P35711 (P35711 whole entry, looked up): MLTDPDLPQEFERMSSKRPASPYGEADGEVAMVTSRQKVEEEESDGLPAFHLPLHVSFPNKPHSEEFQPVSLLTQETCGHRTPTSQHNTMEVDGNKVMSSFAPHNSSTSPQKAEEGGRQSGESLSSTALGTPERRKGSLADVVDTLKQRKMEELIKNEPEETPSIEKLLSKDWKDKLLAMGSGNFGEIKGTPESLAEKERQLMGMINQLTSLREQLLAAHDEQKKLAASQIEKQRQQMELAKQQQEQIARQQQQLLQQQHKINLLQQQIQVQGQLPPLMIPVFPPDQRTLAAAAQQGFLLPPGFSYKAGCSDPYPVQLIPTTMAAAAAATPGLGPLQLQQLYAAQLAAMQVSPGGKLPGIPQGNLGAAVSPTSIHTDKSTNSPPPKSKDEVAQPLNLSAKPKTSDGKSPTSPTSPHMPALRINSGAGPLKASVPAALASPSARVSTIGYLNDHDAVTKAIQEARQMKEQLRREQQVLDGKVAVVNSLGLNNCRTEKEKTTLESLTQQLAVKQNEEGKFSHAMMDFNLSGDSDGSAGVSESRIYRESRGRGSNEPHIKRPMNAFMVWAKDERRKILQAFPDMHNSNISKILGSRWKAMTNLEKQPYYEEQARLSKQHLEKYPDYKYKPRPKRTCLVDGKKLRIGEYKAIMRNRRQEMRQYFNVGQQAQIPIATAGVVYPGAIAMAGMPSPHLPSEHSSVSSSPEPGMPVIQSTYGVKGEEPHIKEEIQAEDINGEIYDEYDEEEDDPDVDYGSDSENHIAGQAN
inactive: [1] -0.087 | [2] -0.08 | [3] -0.058 | [4] 0.006 | [5] -0.089 | [6] -0.055 | [7] -0.012 | [8] 0.105 | [9] 0.051 | [11] 0.07 | [12] 0.046 | [14] 0.041 | [17] 0.045 | [19] 0.054 | [20] 0.004

TMBIM6 isoform 2 (UniProt P55061)
inactive: [1] -0.007 | [2] -0.233 | [3] -0.099 | [5] -0.27 | [7] -0.087 | [8] -0.165 | [9] -0.196 | [11] -0.066 | [13] 0.033 | [14] -0.049 | [15] 0.046 | [17] -0.066 | [18] -0.03 | [19] -0.053 | [20] -0.407
active: [4] -0.51 | [6] -0.535 | [12] -0.451

STK38L (UniProt Q9Y2H1)
Chain of UniProt Q9Y2H1 (Q9Y2H1 whole entry, looked up): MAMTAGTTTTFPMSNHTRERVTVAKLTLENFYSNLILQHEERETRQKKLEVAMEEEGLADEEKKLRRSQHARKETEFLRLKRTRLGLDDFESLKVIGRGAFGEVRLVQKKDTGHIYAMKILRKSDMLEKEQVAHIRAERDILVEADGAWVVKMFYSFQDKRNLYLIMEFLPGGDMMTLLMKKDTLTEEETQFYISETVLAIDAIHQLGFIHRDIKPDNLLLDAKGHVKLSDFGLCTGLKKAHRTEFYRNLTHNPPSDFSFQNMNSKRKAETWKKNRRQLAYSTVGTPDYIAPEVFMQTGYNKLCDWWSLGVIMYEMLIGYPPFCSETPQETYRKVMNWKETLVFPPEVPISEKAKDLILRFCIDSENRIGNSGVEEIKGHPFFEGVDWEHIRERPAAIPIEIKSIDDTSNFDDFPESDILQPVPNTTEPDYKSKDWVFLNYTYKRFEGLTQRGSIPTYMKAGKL
inactive: [1] -0.007 | [2] -0.009 | [3] 0.036 | [4] -0.095 | [5] 0.037 | [7] 0.029 | [8] -0.064 | [10] 0.05 | [11] 0.028 | [12] 0.065 | [13] 0.069 | [14] -0.055 | [15] -0.04 | [16] -0.105 | [17] 0.003 | [18] 0.116 | [19] -0.022 | [20] -0.093

SLC35A1 (UniProt P78382)
Chain of UniProt P78382 (P78382 whole entry, looked up): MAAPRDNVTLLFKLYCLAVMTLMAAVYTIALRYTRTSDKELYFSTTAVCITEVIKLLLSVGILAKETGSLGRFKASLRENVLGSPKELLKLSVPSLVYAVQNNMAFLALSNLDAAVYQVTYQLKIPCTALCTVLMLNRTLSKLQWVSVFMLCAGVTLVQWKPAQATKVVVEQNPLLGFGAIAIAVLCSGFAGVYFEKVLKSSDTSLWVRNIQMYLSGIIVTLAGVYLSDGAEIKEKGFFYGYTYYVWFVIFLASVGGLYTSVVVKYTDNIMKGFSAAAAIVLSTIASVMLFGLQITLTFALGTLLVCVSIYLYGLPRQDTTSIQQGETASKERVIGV
inactive: [1] 0.048 | [2] -0.021 | [3] -0.138 | [4] -0.051 | [5] -0.063 | [6] -0.097 | [7] 0.06 | [8] 0.06 | [9] -0.028 | [11] -0.017 | [12] 0.056 | [13] 0.044 | [14] -0.196 | [15] -0.005 | [17] -0.036 | [18] 0.074 | [19] -0.039 | [20] 0.04

SYMPK (UniProt Q92797)
inactive: [1] 0.069 | [2] -0.102 | [3] 0.07 | [4] -0.127 | [5] 0.047 | [6] 0.036 | [7] 0.107 | [8] 0.025 | [9] -0.045 | [10] 0.155 | [11] -0.031 | [12] -0.189 | [13] 0.046 | [14] -0.026 | [15] 0.077 | [16] -0.155 | [17] 0.054 | [18] 0.235 | [19] -0.09 | [20] -0.023

TEX264 (UniProt Q9Y6I9)
Chain of UniProt Q9Y6I9 (Q9Y6I9 whole entry, looked up): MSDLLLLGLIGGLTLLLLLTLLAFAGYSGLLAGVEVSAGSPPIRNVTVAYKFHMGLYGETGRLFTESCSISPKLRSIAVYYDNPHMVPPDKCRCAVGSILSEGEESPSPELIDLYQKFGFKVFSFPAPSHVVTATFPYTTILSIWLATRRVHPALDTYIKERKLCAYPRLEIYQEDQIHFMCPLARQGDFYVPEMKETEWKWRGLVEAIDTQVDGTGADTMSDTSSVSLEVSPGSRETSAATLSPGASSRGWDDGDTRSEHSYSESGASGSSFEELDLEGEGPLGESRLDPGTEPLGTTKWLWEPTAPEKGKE
inactive: [1] 0.07 | [2] -0.169 | [3] 0.059 | [4] -0.076 | [5] -0.042 | [6] 0.163 | [7] 0.164 | [8] -0.046 | [9] 0.421 | [10] 0.321 | [11] 0.361 | [12] 0.079 | [13] 0.064 | [14] 0.176 | [15] 0.037 | [16] -0.059 | [17] 0.113 | [18] -0.028 | [19] 0.039 | [20] -0.016
